Screening results as filed in PubChem BioAssay.
Hits are enriched below; roughly 1.6% of the tested compounds scored in any of these assays.
Redox H2O2 prof – compounds producing H2O2 with reducing agent – biochemical, NIH compound library profiling, artefact control for MLSCN library redox annotation, primary screen; DTT-dependent redox cycling H2O2, phenol red/HRP absorbance; 100% = 100 µM peroxide control, 0% = buffer; activation, % at 10 µM; AID 878, 2007; 200,000 compounds, 0.03% hits;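 active = activation of at least 50% relative to the plate's high and low controls in the primary single-dose screen; inactive = activation below 50%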;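 note: compound incubated with DTT at 0.8 mM final as the reducing agent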
S1P4 antag – S1P4 receptor antagonists, primary screen, cell-based; inhibition, % at 4.98 µM; S1P4-expressing cells, antagonist mode, reporter read-out; Sphingosine 1-phosphate receptor 4 (Homo sapiens), O95977; 220,000 compounds, 0.26% hits; in the data active = inhibition above about 29%;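 note: 0% = wells stimulated with agonist and 100% = vehicle wells without agonist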
Target sequence (O95977 whole entry, looked up): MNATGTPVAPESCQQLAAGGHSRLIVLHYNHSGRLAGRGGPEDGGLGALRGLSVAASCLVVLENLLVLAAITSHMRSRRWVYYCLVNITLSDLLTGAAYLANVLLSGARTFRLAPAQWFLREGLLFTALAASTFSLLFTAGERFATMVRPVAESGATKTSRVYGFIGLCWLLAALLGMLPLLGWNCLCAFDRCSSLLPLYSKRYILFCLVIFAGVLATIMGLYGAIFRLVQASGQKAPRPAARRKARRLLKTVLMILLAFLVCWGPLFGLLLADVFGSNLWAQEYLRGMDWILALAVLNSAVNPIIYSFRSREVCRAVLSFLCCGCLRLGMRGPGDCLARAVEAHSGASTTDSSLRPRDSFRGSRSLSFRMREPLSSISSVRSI
Arbovirus anti – antivirals against arbovirus infection, primary screen, cell-based, full library, 10K replicate subset | arbovirus infection cell-based antiviral screen | inhibition, % at 10 µM | 200,000 compounds, 0.37% hits | AID 1251, 2008; in the data active = inhibition above about 30%
p97 ATPase inh – inhibitors of human p97 ATPase, primary screen, biochemical | recombinant p97 ATPase, Kinase-Glo ATP luminescence, 3 h | inhibition, % at 8 µM | 220,000 compounds, 0.42% hits; in the data active = inhibition above about 15%;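 note: 0% = DMSO vehicle and 100% = wells lacking enzyme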
S1P4 ag – S1P4 receptor agonists, primary screen, cell-based | AID 1509, 2009 | S1P4-expressing cell line, agonist reporter assay | activation, % at 4.98 µM | 220,000 compounds, 0.35% hits; in the data active = activation above about 11%;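 note: 0% = DMSO vehicle and 100% = reference agonist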
S1P3 antagonist – S1P3 receptor antagonists, primary screen, cell-based; CHO S1P3 NFAT-BLA reporter, FRET fluorescence, antagonist mode; inhibition, % at 4.98 µM; 170,000 compounds, 0.27% hits;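 active = inhibition above the plate cutoff, the mean inhibition of test wells on that plate plus 3 SD, cut at about 28% in these data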;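 note: cells challenged with S1P at its EC80 of 0.8 µM; blue over green emission ratio from cleaved BLA substrate after 4 h stimulation; 0% = S1P-stimulated wells and 100% = unstimulated DMSO-only wells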
Starred values were filed as active, the others as inactive; x = no result shown.

SMILES	Redox H2O2 prof	S1P4 antag	Arbovirus anti	p97 ATPase inh	S1P4 ag	S1P3 antagonist
COc1ccc(NC(=O)c2c[nH]n3c(=O)cc(C4CCN(C(=O)OC(C)(C)C)CC4)nc23)cc1Cl	5	7	49*	0	0	-13
C=CCN(CC=C)CCOc1ccc2ccccc2c1	0	-5	8	-2	0	-4
Cc1ccc(C(=O)Nc2scc(-c3ccccc3)c2C(=O)O)o1	0	-5	62*	1	0	-10
CC(C)(Sc1cc(C(C)(C)C)c(O)c(C(C)(C)C)c1)Sc1cc(C(C)(C)C)c(O)c(C(C)(C)C)c1	5	-19	22	5	49*	-4
CN(CC(=O)NCCC1=CCCCC1)S(=O)(=O)c1ccc2c(c1)c(=O)n(C)c(=O)n2C	0	1	-2	-9	-1	74*
Cc1ccccc1-n1nc(CSc2nc3ccccc3[nH]2)c(-c2ccccc2)c1N	0	-10	40*	2	1	17
Cc1ccc(-c2cc(-c3ccccc3)no2)c(O)c1	1	13	36*	2	-1	3
O=C(c1cc2sccc2n1Cc1ccccc1)N1CCN(c2nc3ccccc3s2)CC1	4	2	7	1	0	x
COc1cccc2sc(NN)nc12	0	-1	37*	-3	0	-2
Cc1[nH][nH]c(=O)c1C(c1c(C)[nH][nH]c1=O)c1cn(Cc2ccc(F)cc2)c2ccccc12	0	-14	2	26*	1	3
O=C(Nc1sc2c(c1C(=O)O)CCCC2)c1cccs1	3	-4	48*	8	2	8
Cc1cccn2cc(-c3ccc(S(=O)(=O)N4CCOCC4)cc3)nc12	-1	1	-1	-6	-1	-14
Cn1c(-c2c(N)n(C3CCCC3)c3nc4ccccc4nc23)nc2ccccc21	2	4	-43	-1	1	75*
CC1CCOC2(O1)C(=O)Nc1ccccc12 (stereo unspecified)	-1	-19	5	-5	1	-22
COc1c(Cl)cnn(-c2ccc(C)cc2)c1=O	1	5	-36	-1	-3	x
CC(=O)c1cccc(NC(=O)CSCc2ccccc2)c1	3	-2	1	1	2	x
Cc1ccc(NC(=S)Nc2cccc3cnccc23)cc1	-2	10	17	5	1	-8
CC1=Nc2ccc(C)cc2/C1=C/c1c(N)n2c(S(=O)(=O)C(C)C)nsc2nc1=O	0	-15	45*	8	3	-6
CCN(CC)C(=O)c1sc(NC(=O)c2ccc(OC)c([N+](=O)[O-])c2)c(C#N)c1C	0	-10	10	4	2	-9
CCOC(=O)c1ccc(N2C(=O)C3C(/C=C/c4ccccc4)OC4(C(=O)c5ccccc5C4=O)C3C2=O)cc1 (stereo unspecified)	0	-5	73*	2	0	-5
CCOc1cc(/C=N/Nc2ccccc2Cl)ccc1OCC(=O)O	0	-14	-33	2	1	3
O=C(OC(C(=O)NCc1ccc2c(c1)OCO2)c1ccncc1)c1ccc(Cl)nc1 (stereo unspecified)	-1	-8	3	-3	-1	-7
CCn1c(O)c(N=NC(=S)NCC2CCCO2)c2ccccc21 (stereo unspecified)	-2	-31	-13	-4	1	-8
Cc1ccc(Cl)cc1NC(=S)N(C)N	x	1	x	6	-2	-4
c1ccc(-c2csc3ncnc(NCCCN4CCOCC4)c23)cc1	1	-22	43*	0	1	x
SMILES	Redox H2O2 prof	S1P4 antag	Arbovirus anti	p97 ATPase inh	S1P4 ag	S1P3 antagonist
COC(=O)CS(=O)(=O)c1nnc([C@H](Cc2ccccc2)NC(=O)OC(C)(C)C)o1	3	-1	4	6	-2	-10
COC(=O)c1ccc(NC(=O)c2ccccc2NS(C)(=O)=O)cc1	3	-13	52*	-2	-3	13
CCOC(=O)/C=C(\C)Sc1cc(O)c2ccccc2c1O	x	-4	x	36*	2	0
CCn1c(NC(=O)c2cccs2)c(-c2cccs2)c(=O)c2ccccc21	2	1	0	2	0	-22
CCOC(=O)C1(CCCc2ccccc2)CCN(C2CCSCC2)CC1	0	-12	30*	-1	0	12
COc1ccc(/C=N/Nc2ccc(C(=O)O)cc2)cc1Br	0	3	13	4	0	-7
CC(C)Oc1ccc(C(CC(=O)O)NC(=O)c2cccs2)cc1 (stereo unspecified)	0	-6	6	-3	0	x
COc1cc(C2c3c(oc4ccc(C)cc4c3=O)C(=O)N2c2cc(C)ccn2)cc(OC)c1OC (stereo unspecified)	x	x	x	x	x	99*
Cc1cc(CNC(=O)CC2C(=O)NCCN2CC(C)(C)C)nn1C (stereo unspecified)	-1	-7	-1	1	-1	2
CC1CCN(CCc2nc3cc(NC(=O)NC4CCCCC4)ccc3n2C)CC1	3	0	-13	3	-2	x
Nc1nc(-c2ccco2)c(-c2ccco2)s1	3	-11	-9	20*	0	-16
CCn1cc(S(=O)(=O)Nc2cc(F)ccc2C)cn1	-2	-8	4	-3	1	-32
COc1ccc(C(=O)/C=C2\Sc3ccccc3N2C)cc1	1	-9	-15	-6	4	-4
O=[N+]([O-])c1ccc(N2CCCC2)cc1NC1CC1	0	-1	3	-8	0	-6
CS(=O)(=O)N(CC(O)Cn1c2ccccc2c2ccccc21)c1ccccc1 (stereo unspecified)	1	10	42*	-5	-3	16
O=c1/c(=C/c2ccc(O)c([N+](=O)[O-])c2)sc2nc3ccccc3n12	-2	-28	30*	7	-2	-13
O=C(/C=C/c1ccco1)Nc1scc(-c2ccccc2)c1C(=O)O	x	-7	x	-13	1	11
CC1Cc2ccccc2N1C(=O)CSc1ccccc1 (stereo unspecified)	1	1	30*	-1	0	x
COc1ccc(-n2c(Cc3cccn3C)nnc2SCC(=O)Nc2cccc(Cl)c2)cc1	0	-1	36*	6	4	8
O=S(=O)(Nc1cc(Sc2ncn[nH]2)c(O)c2ccccc12)c1ccccc1	19	-35	-41	29*	5	-14
CN(C)c1ccc(/C=N/N=C2/NC(=O)/C(=C/c3ccc([N+](=O)[O-])cc3)S2)cc1	2	-14	10	2	-1	x
CCCCS(=O)(=O)Nc1ccc(C)cn1	0	-14	3	-3	1	-5
Cc1ccc2c(c1)/C(=N/OS(=O)(=O)c1ccccc1)CCS2	2	-14	x	5	0	x
